Assay outcomes (PubChem BioAssay)
DT40 TDP1 CPT – qHTS for Inhibitors of human tyrosyl-DNA phosphodiesterase 1 (TDP1): qHTS in cells in presence of CPT; chicken DT40 Tdp1-/-;hTDP1 cells + 20 nM CPT, ATP luminescence, 48 h; Potency, µM (highest dose often 46.2 µM), inactives show at the top dose activity change, negative = growth inhibition, most hits filed as inhibitors; 420,000 compounds, 12% hits; note: potency is the fitted concentration of half-maximal effect; nearly all actives have a fitted effect of over 55% in size
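Chicken DT40 Tdp1-/- cells stably complemented with human TDP1 were seeded at 400 cells/well in medium containing 20 nM camptothecin, exposed to pin-transferred compounds, and grown at 37 °C for at least 48 hr. Viability was read as ATP luminescence.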
DT40 TDP1 no CPT – qHTS for Inhibitors of human tyrosyl-DNA phosphodiesterase 1 (TDP1): qHTS in cells in absence of CPT. 420,000 compounds, 15% hits. DT40 Tdp1-/- hTDP1 cells, no CPT, ATP luminescence, 48 h. Potency, µM (doses to about 46.2 µM), for inactives: at the highest dose activity change, negative = growth inhibition, most hits filed as inhibitors. AID 686978, 2013; note: potency is the fitted concentration of half-maximal effect; nearly all actives have a fitted effect of over 55% in size
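No-CPT arm: Tdp1-/-;hTDP1 DT40 cells (400/well) plus compounds, incubated ≥48 hr at 37 °C. Readout CellTiter-Glo luminescence.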
TDP1 block – qHTS Assay for Inhibitors of Tyrosyl-DNA Phosphodiesterase (TDP1); Potency, µM (doses to about 130 µM), for inactives: at the highest dose activity change, negative = inhibition, usual class: inhibitors; Tyrosyl-DNA phosphodiesterase 1 (Homo sapiens), Q9NUW8; 350,000 compounds, 0.28% hits; recombinant TDP1, AlphaScreen DNA substrate cleavage; note: potency is the fitted concentration of half-maximal effect; nearly all actives have a fitted effect of over 40% in size
Target sequence (Q9NUW8 whole entry, looked up): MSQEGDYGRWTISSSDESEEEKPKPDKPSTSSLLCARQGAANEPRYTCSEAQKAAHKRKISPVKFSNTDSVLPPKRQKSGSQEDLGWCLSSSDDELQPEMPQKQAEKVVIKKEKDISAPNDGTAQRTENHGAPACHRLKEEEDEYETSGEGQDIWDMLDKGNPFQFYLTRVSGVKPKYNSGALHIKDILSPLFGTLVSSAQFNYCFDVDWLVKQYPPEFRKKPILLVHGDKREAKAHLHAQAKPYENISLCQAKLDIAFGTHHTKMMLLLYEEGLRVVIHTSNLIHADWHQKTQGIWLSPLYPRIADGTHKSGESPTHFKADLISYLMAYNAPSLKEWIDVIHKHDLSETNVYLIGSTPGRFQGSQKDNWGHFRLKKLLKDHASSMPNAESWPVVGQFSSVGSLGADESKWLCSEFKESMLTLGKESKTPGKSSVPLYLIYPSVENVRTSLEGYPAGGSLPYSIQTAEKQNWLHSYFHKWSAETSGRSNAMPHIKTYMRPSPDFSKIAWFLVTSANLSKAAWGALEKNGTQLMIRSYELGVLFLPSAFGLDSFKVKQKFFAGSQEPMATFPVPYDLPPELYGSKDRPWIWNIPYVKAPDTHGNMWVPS
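Signal: AlphaScreen proximity between streptavidin donor and anti-FITC acceptor beads on intact substrate. Reaction: Tdp1 1 nM, substrate 15 nM final, 5 min RT after 15 min compound preincubation.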
CtBP-E1A blk – qHTS Assay for Inhibitors of the CtBP/E1A Interaction; CtBP / adenovirus E1A interaction (AlphaScreen); AlphaScreen GST-E1A/His-CtBP binding, 1536-well; stronger effect = lower value; activity change, % (test concentration not listed); 340,000 compounds, 0.49% hits; AID 651724, 2012; in the data active = activity change below about -65%; inconclusive = mostly about -30% to -63%
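Protein mix (5X: 125 nM each GST-E1A, His-CtBP) was incubated with pinned compound 2 h at 37 deg C in dark, in 50 mM Tris pH 8.0 buffer with 300 mM NaCl. Glutathione donor and nickel acceptor beads followed; AlphaScreen signal read after 1 h.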
IL1B secr inh – qHTS for Inhibitors of Inflammasome Signaling: IL-1-beta AlphaLISA Primary Screen; THP-1 LPS/ATP IL-1B secretion, AlphaLISA, 16 h; stronger effect = lower value; activity change, % at 57.5 µM; 360,000 compounds, 4.7% hits; in the data active = activity change below about -50%; inconclusive = mostly about -30% to -49%
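Secreted IL-1B measured by AlphaLISA bead assay after 16 h compound exposure of THP-1 cells; compounds (final up to 57.5 uM) added 1 h before LPS (250 ng/mL) and ATP (1.25 mM) stimulation; lower signal means less secretion.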
Six1-Eya2 blk – qHTS Assay for Inhibitors of the Six1/Eya2 Interaction | AID 651725, 2012 | activity change, % (no concentration beside the values) | AlphaScreen GST-Six1/His-Eya2 binding, biochemical; stronger effect = lower value | 360,000 compounds, 0.56% hits | Homeobox protein SIX1 (Homo sapiens) + Protein phosphatase EYA2 (Homo sapiens), …; in the data active = activity change below about -65%; inconclusive = mostly about -30% to -63%
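Six1/Eya2 binding was read as AlphaScreen signal after compounds were pinned into GST-Six1 plus His-tagged Eya2 (5X stock 250/500 nM) in pH 8.0 Tris/NaCl/TCEP buffer, beads added, then incubated 1 h, 37 C, dark.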
Numbers without * were called inactive. In the library only some 18% were active in any assay of this set; here they are far more common. Unless noted, calls come from the whole dose curve; as a rule, active = well fitted curve in the direction sought with a large enough effect; inconclusive = small, poorly fitted or top-dose-only effect, or another doubt; inactive = no such curve, though single readings can be large; an effect the other way counts as inactive or inconclusive. % is set by controls: 0 for no effect and ±100 for the full control effect.

How did CCCCNc1c(-c2cc3ccccc3o2)nc2nc(C)cc(C)n12 do in these assays?
DT40 TDP1 CPT: inconclusive; DT40 TDP1 no CPT: 23µM*; CtBP-E1A blk: -10; IL1B secr inh: -10; Six1-Eya2 blk: 9

Results for COc1cccc(/C=N/n2c(-c3ccco3)nc3ccccc3c2=O)c1 ?
DT40 TDP1 CPT: inconclusive; DT40 TDP1 no CPT: 18µM*; TDP1 block: 7%; CtBP-E1A blk: -9; IL1B secr inh: 2; Six1-Eya2 blk: 13

Results for CC12CCC(C(=O)N(CSC(=S)N/N=C\c3ccccc3O)C1=O)C2(C)C (centres undefined) ?
DT40 TDP1 CPT: inconclusive; DT40 TDP1 no CPT: 15µM*; TDP1 block: -8%; CtBP-E1A blk: -94*; IL1B secr inh: 99; Six1-Eya2 blk: -89*

What do the screens show for `CCOC(=O)C1CCN(C(=O)c2ccc3c(SCC(=O)O)c4c(nc3c2)CCCC4)CC1`?
DT40 TDP1 CPT: 1%; DT40 TDP1 no CPT: -12%; TDP1 block: 0%; CtBP-E1A blk: 0; IL1B secr inh: 14; Six1-Eya2 blk: 1

How did CCN(CC)S(=O)(=O)c1ccc2oc(SCC(=O)Nc3cc(C)on3)nc2c1 do in these assays?
DT40 TDP1 CPT: 0.65µM*; DT40 TDP1 no CPT: 0.73µM*; TDP1 block: 3%; CtBP-E1A blk: -20; IL1B secr inh: -14; Six1-Eya2 blk: -5

How did CCS(=O)(=O)c1ccccc1C(=O)N(Cc1cccnc1)c1nc2cc(C)c(C)cc2s1 do in these assays?
DT40 TDP1 CPT: inconclusive; DT40 TDP1 no CPT: 23µM*; TDP1 block: 8%

How did O=C(COC(=O)CNC(=O)c1ccc(F)cc1)NC1CCCc2ccccc21 (centres undefined) do in these assays?
DT40 TDP1 CPT: -4%; DT40 TDP1 no CPT: -16%; TDP1 block: 0%; IL1B secr inh: -1; Six1-Eya2 blk: -5

Results for Cn1c(-c2ccc(CN3CCCCC3)o2)nc2ccccc21 ?
DT40 TDP1 CPT: -11%; DT40 TDP1 no CPT: -23%; TDP1 block: 1%; CtBP-E1A blk: -1; IL1B secr inh: 7; Six1-Eya2 blk: -7

What do the screens show for `Cc1c(O[C@@H]2O[C@H](CO)[C@@H](O)[C@H](O)[C@H]2O)c(CO)c(O[C@@H]2O[C@H](CO)[C@@H](O)[C@H](O)[C@H]2O)c2c1O[C@@H](c1ccccc1)C[C@@H]2O`?
DT40 TDP1 CPT: -22%; DT40 TDP1 no CPT: -19%; CtBP-E1A blk: -19; IL1B secr inh: -8; Six1-Eya2 blk: -9

What do the screens show for `CCOc1ccccc1NC(=O)C(NCCc1ccc(OC)cc1)c1ccccc1` (centres undefined)?
DT40 TDP1 CPT: 23µM*; DT40 TDP1 no CPT: inconclusive; TDP1 block: 5%; CtBP-E1A blk: 2; IL1B secr inh: -7; Six1-Eya2 blk: 3

What do the screens show for `CCOC(=O)c1c(CSc2ccc(C)cc2)n(C)c2cc(Br)c(O)c(CN(C)C)c12`?
DT40 TDP1 CPT: inconclusive; DT40 TDP1 no CPT: 8.2µM*; CtBP-E1A blk: inconclusive; IL1B secr inh: 0; Six1-Eya2 blk: inconclusive

Results for CCCCCCCCC(NC(=O)c1ccc(C#N)cc1)C(=O)NCCC (centres undefined) ?
DT40 TDP1 CPT: inconclusive; DT40 TDP1 no CPT: inconclusive; TDP1 block: 1%; CtBP-E1A blk: 8; IL1B secr inh: -14; Six1-Eya2 blk: 1

How did O=C1CN(C(=O)c2ccc(S(=O)(=O)N3CCCC3)cc2)C(c2ccccc2)c2cc(Br)ccc2N1 (centres undefined) do in these assays?
DT40 TDP1 CPT: 15µM*; DT40 TDP1 no CPT: inconclusive; TDP1 block: 3%

How did C=CCOc1c(Br)cc(CNn2cn[nH]c2=S)cc1OC do in these assays?
DT40 TDP1 CPT: -3%; DT40 TDP1 no CPT: -12%; TDP1 block: 5%; CtBP-E1A blk: -16; IL1B secr inh: 9; Six1-Eya2 blk: 3

What do the screens show for `CCCCNC(=O)c1nn2c(C(F)(F)F)cc(-c3ccccc3)nc2c1Br`?
DT40 TDP1 CPT: inconclusive; DT40 TDP1 no CPT: 21µM*; CtBP-E1A blk: -14; IL1B secr inh: -5; Six1-Eya2 blk: -7

Results for O=c1c2c3c(sc2ncn1Cc1ccc(F)cc1)CCC3 ?
DT40 TDP1 CPT: 8%; DT40 TDP1 no CPT: 0%; TDP1 block: 5%; CtBP-E1A blk: -13; IL1B secr inh: 4; Six1-Eya2 blk: -6

What do the screens show for `COc1ccc(/C=N/NC(=O)c2cccc([N+](=O)[O-])c2)cc1OC(=O)c1ccc(C)cc1`?
DT40 TDP1 CPT: inconclusive; DT40 TDP1 no CPT: inconclusive; TDP1 block: 3%; CtBP-E1A blk: -24; IL1B secr inh: 26; Six1-Eya2 blk: -14

What do the screens show for `COc1ccc(-c2cc(C)no2)cc1S(=O)(=O)N1CCCN(Cc2ccc(F)cc2)C1`?
DT40 TDP1 CPT: inconclusive; DT40 TDP1 no CPT: -18%; TDP1 block: 3%; CtBP-E1A blk: -9; IL1B secr inh: 0; Six1-Eya2 blk: 7

How did O=C(Cc1csc(Nc2nc(=S)[nH]c3ccccc23)n1)NCCCN1CCN(c2ccccc2F)CC1 do in these assays?
DT40 TDP1 CPT: 8.2µM*; DT40 TDP1 no CPT: 15µM*; TDP1 block: 10%; CtBP-E1A blk: 0; IL1B secr inh: -99*; Six1-Eya2 blk: -30

Results for CC(C)NC(=O)CN1C(=O)C(=O)c2ccccc21 ?
DT40 TDP1 CPT: -25%; DT40 TDP1 no CPT: -14%; TDP1 block: -2%; CtBP-E1A blk: -3; IL1B secr inh: -3; Six1-Eya2 blk: 0

What do the screens show for `Cc1cccc(Oc2coc3cc(OCC(=O)NC4CCCCC4)ccc3c2=O)c1`?
DT40 TDP1 CPT: 21µM*; DT40 TDP1 no CPT: 23µM*

What do the screens show for `CC(=O)C1=C(C)NC(SCC(=O)c2ccc(F)cc2)=C(C#N)C1c1ccco1` (centres undefined)?
DT40 TDP1 CPT: inconclusive; DT40 TDP1 no CPT: inconclusive; TDP1 block: -2%; CtBP-E1A blk: 3; IL1B secr inh: -85*; Six1-Eya2 blk: 0

Results for CC(C)C(=O)NC(=S)Nc1ccccn1 ?
DT40 TDP1 CPT: -3%; DT40 TDP1 no CPT: -2%; TDP1 block: -11%; CtBP-E1A blk: 2; IL1B secr inh: -7; Six1-Eya2 blk: -2

What do the screens show for `COc1ccc(CNC(=O)C(c2cccs2)N(Cc2ccco2)C(=O)Cc2cccs2)cc1` (centres undefined)?
DT40 TDP1 CPT: inconclusive; DT40 TDP1 no CPT: 23µM*; TDP1 block: 0%; CtBP-E1A blk: -5; IL1B secr inh: inconclusive; Six1-Eya2 blk: -10

Results for Cc1ccc2nc(/C(C#N)=C\c3ccc(Oc4ccc(C(F)(F)F)cc4[N+](=O)[O-])cc3)[nH]c2c1 ?
DT40 TDP1 CPT: inconclusive; DT40 TDP1 no CPT: 10µM*; CtBP-E1A blk: 6; IL1B secr inh: 1; Six1-Eya2 blk: 5

Results for COc1cc(OC)cc(-c2nnc(Sc3ccc(C=O)cc3[N+](=O)[O-])o2)c1 ?
TDP1 block: 8%
